Screens: PubChem, National Center for Advancing Translational Sciences (NCATS)
Hits are enriched below; roughly 5.4% of the tested compounds scored in any of these assays.
FMDV antiviral: antivirals against foot and mouth disease virus. actives 1.2% (n = 410,000). FMDV antiviral cell-based qHTS. Potency, µM (top dose mostly 57.9 µM), for inactives: at the top dose activity change, negative = inhibition, actives largely listed as inhibitors; calls by dose curve; tested in HEK293T cells; note: read-out not given here; nearly all actives have a fitted effect of over 45% in size
VACV mCherry inh: vaccinia inhibition (mCherry reporter); Vaccinia virus mCherry reporter infection, fluorescence; Potency, µM (series often up to 36.5 µM), without a hit: at the top dose activity change, negative = inhibition, hits mostly inhibitors; actives 0.63% (n = 310,000); AID 720579; calls by dose curve; tested in A549 cells; note: nearly all actives have a fitted effect of over 35% in size
VACV Venus inh: inhibitors of vaccinia virus (Venus reporter) | actives 0.46% (n = 330,000) | Vaccinia virus Venus reporter expression, fluorescence | Potency, µM (titrated, usually from 36.5 µM), without a hit: at the highest dose activity change, negative = inhibition, most hits filed as inhibitors; calls by dose curve; tested in A549 cells; note: nearly all actives have a fitted effect of over 30% in size
MARV entry inh: Marburg virus entry inhibition; Marburg virus pseudotyped entry inhibition, cell reporter; Potency, µM (titrated, usually from 37.8 µM), inactives show at the highest dose activity change, negative = inhibition, most hits filed as inhibitors; actives 1.8% (n = 300,000); calls by dose curve; tested in HEK293 cells
Sm TGR inh: S. mansoni TGR enzyme inhibition; purified TGR, DTNB reduction, TNB absorbance 405 nm; actives 3% (n = 360,000); Q962Y6; AID 485364; Potency, µM (series often up to 114 µM), inactives show at the top dose activity change, negative = inhibition, hits mostly inhibitors; active = well fitted inhibition curve with a large enough effect; inconclusive = small, poorly fitted or top-dose-only effect; inactive = no such curve, though single readings can be large or run the other way; note: nearly all actives have a fitted effect of over 60% in size
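Kinetic colorimetric format: TGR-catalysed, NADPH-driven DTNB reduction monitored via TNB absorbance. Enzyme dispensed at 20 nM; compound exposure 15 min at room temperature before reaction start.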
LASV entry inh: Lassa virus entry inhibition; Lassa virus pseudotype entry inhibition, cell reporter; Potency, µM (highest dose often 37.9 µM), inactives show top-dose activity change, negative = inhibition, actives largely listed as inhibitors; actives 1.2% (n = 300,000); calls by dose curve; tested in HEK293 cells; note: nearly all actives have a fitted effect of over 50% in size
* = called active by the depositor; i = inactive; ? = inconclusive; . = not tested or not shown; ! = repeats disagree; [ ] = another dose, or the depositor's remark. % is set by controls: 0 for no effect and ±100 for the full control effect; potency is the fitted concentration of half-maximal effect.

SMILES | FMDV antiviral | VACV mCherry inh | VACV Venus inh | MARV entry inh | Sm TGR inh | LASV entry inh
CC(=O)c1cc(F)c(N2CCN(C(=O)Cc3ccccc3)CC2)cc1C | ? | . | -24% | 6% | 28µM* | 12%
CC(=O)N1CCCc2cc(S(=O)(=O)NCc3ccc(OC(C)C)cc3)ccc21 | ? | -9% | -12% | . | -6% | ?
CCOC(=O)C1=C(C)OC(=Cc2ccc(OC)cc2)C1=O | -4% | i | -4% | . | . | .
CCOc1ccc(C(C)=O)cc1COc1ccc(C)nc1[N+](=O)[O-] | 20% | -10% | 5% | 9%[46.1 µM] | 10µM* | 17%[46.1 µM]
COc1cc2c(cc1NC(=O)c1cccc([N+](=O)[O-])c1)oc1ccccc12 | 13µM* | . | -30% | ? | 4% | ?
COc1ccc(CCN2C(=O)CC(NCCc3ccc(S(N)(=O)=O)cc3)C2=O)cc1OC (configuration not stated) | -5% | . | . | ? | 18µM* | 0%
COc1ccc(CC2NC[C@H](O)[C@H]2OC(C)=O)cc1 (some centres not stated) | ? | 0.79µM* | 1µM* | . | . | .
COc1ccc(-n2nc3ccc(NC(=O)c4c(OC)cccc4OC)cc3n2)cc1 | 16% | i | -24% | ? | 1% | -15%[46.1 µM]
CCOc1cc(CNCc2ccncc2)cc(Br)c1OCc1ccc(F)cc1 | 16µM* | . | . | ? | -4% | -18%
COc1ccc(NC(=O)c2cc3c(s2)CCC(C)C3)cc1S(=O)(=O)N1CCOCC1 (configuration not stated) | 28µM* | ? | ? | ? | 1% | 23µM*
CC(=O)N1CCC[C@H]1C(=O)N1CCc2c(cnc(C)c2CNC(=O)/C=C/c2cccs2)C1 | 6% | -3% | 3% | . | . | .
CC[n+]1c(/C=C/C=C2/N(C)c3ccccc3C2(C)C)sc2ccccc21 | . | . | . | 0.92µM* | . | 1.3µM*
O=S(=O)(c1ccc2c(Cl)cccc2c1)N1CCN(c2nc(-c3cccs3)nc3ccccc23)CC1 | . | -2% | -14% | . | . | .
COC(=O)c1ccccc1NC(=S)NC(=O)c1ccc2c(c1)OCO2 | 6% | -3% | -12% | 4% | 11µM* | 19%
CCOc1ccc(NC(=O)CC2C(=O)N(c3cccc(C)c3)C(=O)N2Cc2cccnc2)cc1 (configuration not stated) | -7% | -12% | -9% | . | 0% | 0%[46.1 µM]
Cc1c(-c2ccccc2)n(-c2ccccc2O)c2nc3c(c(=O)n(C)c(=O)n3C)n12 | 25µM* | -18% | -16% | ? | -1% | ?
Cc1cccc(S(=O)(=O)c2c(N)n(/N=C/c3ccccc3)c3nc4ccccc4nc23)c1 | 24% | . | . | ? | 0% | -13%
COc1cc(NC(=O)C2CCCN(S(=O)(=O)c3cn(C)cn3)C2)cc(OC)c1 (configuration not stated) | -4% | i | -15% | . | -1% | 2%[46.1 µM]
O=[N+]([O-])c1cc(F)c2cccnc2c1O | -13% | . | . | . | 3.2µM* | .
COc1ccc(CN(CCC(c2ccccc2)c2ccc(OC(C)C)cc2)C(=O)CCl)cc1OC (configuration not stated) | 4.5µM* | -15% | ? | ? | ? | ?
Cc1nnc(-c2ccccc2)c(=O)n1/N=C/c1c(O)ccc2ccccc12 | -5% | 3.2µM* | ? | ? | -1% | ?
CN(C)CCNc1ncnc2c1sc1nc(N3CCCC3)c3c(c12)CC(C)(C)OC3 | ? | -24%[7.34 µM] | -18%[7.34 µM] | 7.9µM* | 9% | ?
CC(C)OCCCNC(=O)c1cc2c(-c3ccc(Cl)cc3)nn(C)c2s1 | -27% | -8% | -5% | -15%[46.1 µM] | 2% | 10%[46.1 µM]
COCCC1CCCCN1Cc1nc(N2CCCC2)c2cc(OC)c(OC)cc2n1 (configuration not stated) | -2% | i | -14% | . | . | .
COc1ccccc1-c1nc2c(c(SCc3cc(C)ccc3C)n1)Cc1c(CO)cnc(C)c1O2 | -29% | ? | -24% | . | 0% | -25%[46.1 µM]
SMILES | FMDV antiviral | VACV mCherry inh | VACV Venus inh | MARV entry inh | Sm TGR inh | LASV entry inh
O=C1CN(C(=O)COC(=O)c2ccc([N+](=O)[O-])o2)c2ccccc2N1 | -22% | . | . | . | 45µM* | .
CC(CN1CCOCC1)OC(=O)c1ccc(Br)cc1 (configuration not stated) | -16% | . | 17% | 4% | -8% | -4%
CCN1CCN(Cc2cc(OC)c(OC)cc2[N+](=O)[O-])CC1 | -11% | . | . | 1% | 32µM* | 6%
O=C(CSc1nnc(-c2ccccc2Cl)o1)N1CCCCC1 | 0% | -8% | -10% | . | 0% | .
C[C@H]1[C@@H](c2ccccc2)Oc2c(Cl)cccc2S(=O)(=O)N1Cc1ccc(Cl)cc1 | . | . | . | . | . | 5%[46.1 µM]
COc1cc(CNC(=O)c2cnn(-c3ncc4c(n3)-c3ccccc3CC4)c2C)cc(OC)c1OC | 25% | ? | -28% | . | . | .
CCOC(=O)C(=CNc1cc(Cl)c(-c2ccco2)c(Cl)c1)C(=O)OCC | -26% | . | . | . | -33% | .
COc1ccc(CCCNC(=O)C2Cc3c(-c4cccc(NC(C)=O)c4)ccnc3O2)cc1 (configuration not stated) | 35µM* | -26% | -26% | . | . | .
C=CCc1ccc(OC)cc1 | -28% | 2.2µM*! | 4µM*! | . | -16% | .
CC(=O)c1ccc2noc(-c3cccc(C)c3)c2c1 | -4% | i | -1% | ? | 18µM* | 15%[46.1 µM]
Cc1cccc(NC(=O)c2oc3ccc(S(=O)(=O)N(C)C4CCCCC4)cc3c2C)c1C | -5% | -6% | -16% | . | 0% | -24%[46.1 µM]
O=C1CCC2=C(O1)C(O)=C(O)CC2 | . | . | . | 8% | . | .
Cc1cnc(C)c(-c2cccc3c2OC(CNC(=O)/C=C/c2ccncc2)C3)n1 (configuration not stated) | -9% | -12% | 1% | . | . | .
O=C(NC12CC3CC(CC(C3)C1)C2)N1CCN(c2nc(-c3ccccc3)cs2)CC1 | 25µM* | -19%[1.46 µM] | ? | ? | 14% | ?
COc1ccc(-c2csc(NC(C)c3nc4cc(Cl)c(N5CCCCC5)cc4n3CCCO)n2)cc1 (configuration not stated) | -24% | 8.9µM* | ? | . | . | .
COc1ccc2nc(-c3ccccn3)[nH]c2c1 | 30% | . | . | . | 6% | .
CCOc1ccc(N2CC(C(=O)NCc3ccco3)CC2=O)cc1 (configuration not stated) | 12% | -11% | 1% | 3%[46.1 µM] | 1% | 1%[46.1 µM]
CN(C)/C=N/c1nc(-c2ccc3ccccc3c2)cs1 | 6% | -16% | -9% | ? | ? | 10µM*
CC1(C)C(=O)Nc2ccccc2N1C(=O)COC(=O)c1ccc([N+](=O)[O-])o1 | -2% | ? | -20% | -13% | . | 28%
Cc1ccc(-c2csc(NC(=O)c3ccc4c(=O)n5c(nc4c3)CCCCC5)n2)cc1 | 7.9µM* | -2% | -20% | ? | -10% | ?
CC(C)c1nnc(NC(=O)CCS(=O)(=O)c2ccccc2)s1 | 22% | ? | -24% | -9%[46.1 µM] | 18µM* | 0%
Cc1cccn2c(=O)c3cc(C(=O)NC4CCCCCC4)sc3nc12 | 13% | i | 0% | ? | 35µM* | ?
Cc1ccc(-c2cc(C(=O)Oc3ccc(C#N)cc3)no2)cc1 | -3% | -16% | -1% | ? | 15% | 0%[46.1 µM]
COC(=O)c1sc2ncccc2c1OCc1ccc(Cl)cc1 | 13% | . | . | 8.2µM* | 10% | -9%
COc1ccc(CCN2C(=O)CC(NC34CC5CC(CC(C5)C3)C4)C2=O)cc1OC (configuration not stated) | ? | -13% | -14% | -15%[46.1 µM] | 40µM* | -14%
Cc1cccc(N2CCN(C(=O)Cn3c(C)c4cnn(-c5ccccc5)c(=O)c4c3C)CC2)c1C | 28µM* | ? | -26% | -12%[46.1 µM] | 6% | ?
